ChEMBL document CHEMBL3433997, “St. Jude Leishmania screening dataset” (2016)

The molecules below were run against Solute carrier family 2, facilitated glucose transporter member 1 (Homo sapiens) (UniProt P11166) (assay: ST_JUDE_LEISH: Cytotoxicity at 2uM final concentration against transgenic Leishmania Mexicana promastigotes LmGLUT1 that are glucose transport deficient and complemented with the human glucose transporter GLUT1. Activity is measured by DNA content using SYBR green in vitro).
Solute carrier family 2, facilitated glucose transporter member 1 (Homo sapiens), sequence (P11166 whole entry): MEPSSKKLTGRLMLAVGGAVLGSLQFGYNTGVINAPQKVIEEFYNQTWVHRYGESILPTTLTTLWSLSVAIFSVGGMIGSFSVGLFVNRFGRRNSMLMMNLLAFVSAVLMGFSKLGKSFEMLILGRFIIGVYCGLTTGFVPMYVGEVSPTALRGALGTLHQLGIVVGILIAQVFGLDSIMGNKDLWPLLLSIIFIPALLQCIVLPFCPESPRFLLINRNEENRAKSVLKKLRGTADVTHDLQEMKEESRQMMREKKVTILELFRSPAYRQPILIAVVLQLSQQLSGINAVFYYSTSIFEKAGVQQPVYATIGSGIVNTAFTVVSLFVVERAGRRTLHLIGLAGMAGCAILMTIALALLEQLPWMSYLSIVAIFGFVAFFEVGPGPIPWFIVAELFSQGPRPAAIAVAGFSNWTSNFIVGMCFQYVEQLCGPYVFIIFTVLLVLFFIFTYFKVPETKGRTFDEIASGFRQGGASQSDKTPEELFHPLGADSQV
Assay type: functional
`Nc1cccc(CNCc2ccc(-c3cccc(-c4nc5cc(F)ccc5[nH]4)c3)cc2)c1` gave an inhibition of -0.29%. With `OCC1CCN(Cc2cccc(C#Cc3cc4ncnc(Nc5ccc(OCc6cccc(F)c6)c(Cl)c5)c4s3)n2)CC1` the inhibition was 14.1%. In the case of `CC12CN3CC(C)(CN(C1)C3c1cc(Br)ccc1O)C2O` (stereo not given), the inhibition is reported as -3.78%. In the case of `COc1cccc(-c2csc(C(=O)NCC3CCN(Cc4ccc(C(C)(C)C)cc4)C3)c2)c1` (stereo not given), the inhibition is reported as 3.1%. In the case of `Cc1[nH]c(C)c(-c2ccc(-c3ccc(OC(F)(F)F)cc3)cc2)c(=O)c1Cl`, the inhibition is reported as 4.71%. Molecule `CN(C)CCOc1cc(NC(=O)Nc2ccc3c(c2)CCCC3=O)ccc1I` has an inhibition of 5.03%. Work on `N#Cc1ccc(-c2ccc(C(=O)NCCCCN3CCC(c4ccc5c(c4OCC(N)=O)CCCC5)CC3)cc2)cc1` yielded an inhibition of 1.23%. For `Cc1cc(-c2cc(Cl)ccc2Cl)no1`, the inhibition was -2.71%. `Cc1cc(C)n(-c2nc(Nc3cccc(C(F)(F)F)c3)nc(-n3nc(C)cc3C)n2)n1` showed an inhibition of -2.75%. Molecule `CCCc1cc(Cc2cnc(N)nc2N)c2cccnc2c1OC` has an inhibition of 6.44%. `CN(C)Cc1ccc(-c2ccc3c(Nc4ccc(Oc5ccccc5)cc4)ccnc3c2)o1` was tested, and the inhibition was 0.83%. In the case of `NCCCNc1ccc(-c2ccc(NC(=O)Nc3cc(C(F)(F)F)ccc3F)cc2)cn1`, the inhibition is reported as 2.29%. `O=C(C1CCCCC1)N1CCOC(CCN2CCC(c3ccccc3)CC2)(c2ccc(Cl)c(Cl)c2)C1` (stereo not given) was tested, and the inhibition was 15.2%. `CN(C)Cc1ccc(-c2cc3ncnc(Nc4ccc(OCc5cccc(F)c5)c(Cl)c4)c3s2)[nH]1` was tested, and the inhibition was 3.19%. `CCCO[C@H](C(=O)OC)[C@@H](CC1Cc2ccccc2C1)C(=O)NCCC1=CCCCC1` gave an inhibition of 1.54%. With `CCCN(CCC)C(=O)c1cc(C(=O)N[C@@H](Cc2ccccc2)[C@H](O)CNCc2cccc(C(F)(F)F)c2)cc(N2CCCCS2(=O)=O)c1` the inhibition was -1.33%. Work on `Cc1ccc(CNC(=O)[C@H](CCCN)Nc2nc(Nc3ccccc3)ncc2C)cc1` yielded an inhibition of 1.37%. `CC(C)CCOc1ccc(NC(=O)c2cccs2)cc1` showed an inhibition of 4.93%. For `CCOC(=O)c1c(CCc2ccc(C(F)(F)F)cc2)nc2c(c1-c1ccc(C(=O)N[C@@H](C)c3ccncc3)cc1)C(=O)N1CCC[C@@H]21`, the inhibition was 2.81%. `Cc1cc(C)cc(OCC(O)CN(CCN2CCOCC2)C(=O)Nc2ccc(Br)cc2)c1` (stereo not given) gave an inhibition of 12.2%. `CCN(CC)CCN(Cc1ccc(-c2ccc(C(F)(F)F)cc2)cc1)C(=O)c1c[nH]c2ccc(Br)cc12` gave an inhibition of 1.48%. `CC(C)[C@H](NC(=O)c1ccc(O)c(-c2ccc(Cl)c(Cl)c2)c1)C(=O)NCCN1CCOCC1` was tested, and the inhibition was 2.3%. Molecule `c1cncc(CCNCc2ccc(-c3ccc(CNC4Cc5ccccc5C4)cc3)cc2)c1` has an inhibition of 5.14%. For `N#Cc1ccc(NC2(C(=O)N3CCN(c4cccc(Cl)c4)CC3)CC2)c2ccccc12`, the inhibition was 2.79%. With `CCN(CC)S(=O)(=O)c1ccc(C=CC(=O)Nc2cc(Cl)ccc2N2CCOCC2)cc1` the inhibition was 6.36%. In the case of `Cc1c(CNCCCNc2nc3ccncc3[nH]2)sc(Br)c1Br`, the inhibition is reported as 6.56%. Work on `N#Cc1ccc(-c2ccc(OCC(O)CN3CCCN(Cc4cccc(O)c4Cl)CC3)cc2)cc1` (stereo not given) yielded an inhibition of 4.04%. With `C=C[C@H]1CN(CCCCCCC)CC[C@H]1CC(O)Cc1ccnc2cc(O)c(OC)cc12` (stereo not given in full) the inhibition was -1.66%. For `Clc1ccc2c(Cl)c(CNCCCNc3nc4ccccc4[nH]3)[nH]c2c1`, the inhibition was 0.17%. With `O=C(NCCCN1CCC(N2CCCCC2)CC1)c1ccc2nc(N3CCCCC3)sc2c1` the inhibition was 5.78%. With `COc1ccc(Cl)cc1N1CCN(CCCNC(=O)c2ccc(-c3nc4cc5ccccc5cc4[nH]3)c(F)c2)CC1` the inhibition was 1.51%. Work on `CN1CCC(C(=O)N(Cc2ccc(-c3ccc(CNCCc4ccc(S(C)(=O)=O)cc4)cn3)cc2)C2Cc3ccccc3C2)CC1` yielded an inhibition of 0.67%. In the case of `CCOc1cccc(C2c3c(oc4ccccc4c3=O)C(=O)N2CCN(CC)CC)c1` (stereo not given), the inhibition is reported as 4.85%. Molecule `N#Cc1ccccc1S(=O)(=O)N1CCCC(CNC(=O)[C@H](CC2CCCCC2)NC(=O)c2cc3ccccc3s2)C1` (stereo not given in full) has an inhibition of 1.08%. `NC1CCCN(Cc2cccc(-c3ccc(-c4nc5cc(F)ccc5[nH]4)cc3)c2)C1` (stereo not given) gave an inhibition of 3.55%. In the case of `N=C(N)c1ccc(-c2cc3ccc(C(=N)N)cc3[nH]2)cc1`, the inhibition is reported as 62.9%. `CC(C)Cc1cn(-c2nc(-c3nc4ccccc4[nH]3)cs2)c2ccncc12` gave an inhibition of 4.69%. `NCCCCc1c(-c2ccc(Cl)c(Cl)c2)[nH]c2ccc(Cl)cc12` showed an inhibition of -2.7%. `CN(C)CCNCc1cccc(-c2ccc3c(Nc4ccc(Oc5ccccn5)cc4)ccnc3c2)c1` showed an inhibition of 0.48%. With `Cc1ccc(-c2nnc3c4ccccc4c(C)nn23)cc1S(=O)(=O)N1CCN(CCO)CC1` the inhibition was 0.38%.
